In PubChem BioAssay AID1159580 (chemical genetic matrix, 2015):
Among all 5,500 compounds or so, about 2,000 (36%) were called active. About 18% were inconclusive and are not listed. Rule as the data show it: active = normalized growth mostly below about 0.91 (no sharp cut-off); inconclusive = no clear call, values can overlap the other calls; inactive = mostly above about 0.92. This is one part of the list.

Assay: chemical genetic growth profiling, strain panel (AID 1159580);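 also: tested at 20 µM; growth read once vehicle control cultures reached saturation at 30 °C; 1 = growth at the plate median or of vehicle wells; lower values mean less growth of the strain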
Conditions: growth OD

Measured: normalized growth

O=C(O)CNCP(=O)(O)O
inactive: S. cerevisiae deletion strains, locus YJR075W, strain HOC1, active compounds read low 1.01 | S. cerevisiae deletion strains, locus YKL009W, strain mrt4, active compounds read low 1.04 | S. cerevisiae deletion strains, locus YKL068W, active compounds read low 1.01 | S. cerevisiae deletion strains, locus YKL085W, strain MDH1 (second series), active compounds read low 1 | S. cerevisiae deletion strains, locus YKL085W, strain MDH1, active compounds read low 1 | S. cerevisiae deletion strains, locus YKL160W, strain elf1, active compounds read low 1.02 | S. cerevisiae deletion strains, locus YKL190W, strain CNB1, active compounds read low 1.01 | S. cerevisiae deletion strains, locus YKR001C, strain vps1, active compounds read low 1.02 | S. cerevisiae deletion strains, locus YKR026C, strain gcn3, active compounds read low 1.02 | S. cerevisiae deletion strains, locus YKR091W, strain srl3, active compounds read low 1.01 | S. cerevisiae deletion strains, locus YLL001W, strain dnm1, active compounds read low 1.02 | S. cerevisiae deletion strains, locus YLL026W, active compounds read low 1.01 | S. cerevisiae deletion strains, locus YLL041C, strain sdh2, active compounds read low 1.01 | S. cerevisiae deletion strains, locus YLR027C, strain aat2, active compounds read low 1.01 | S. cerevisiae deletion strains, locus YLR039C, strain RIC1, active compounds read low 1.03 | S. cerevisiae deletion strains, locus YLR058C, strain SHM2, active compounds read low 1.01 | S. cerevisiae deletion strains, locus YLR102C, strain apc9, active compounds read low 1.01 | S. cerevisiae deletion strains, locus YLR113W, strain HOG1, active compounds read low 1.02 | S. cerevisiae deletion strains, locus YLR221C, strain rsa3, active compounds read low 1.01 | S. cerevisiae deletion strains, locus YLR258W, strain gsy2, active compounds read low 1.02 | S. cerevisiae deletion strains, locus YLR262C, strain YPT6 (second series), active compounds read low 1.03 | S. cerevisiae deletion strains, locus YLR262C, strain YPT6, active compounds read low 1.03 | S. cerevisiae deletion strains, locus YLR268W, strain sec22, active compounds read low 1 | S. cerevisiae deletion strains, locus YLR320W, strain mms22, active compounds read low 1.03 | S. cerevisiae deletion strains, locus YLR330W, strain CHS5, active compounds read low 1.01 | S. cerevisiae deletion strains, locus YLR342W, strain FKS1 (second series), active compounds read low 1.03 | S. cerevisiae deletion strains, locus YLR342W, strain FKS1, active compounds read low 1.03 | S. cerevisiae deletion strains, locus YLR357W, strain rsc2, active compounds read low 1.03 | S. cerevisiae deletion strains, locus YLR370C, strain arc18, active compounds read low 1 | S. cerevisiae deletion strains, locus YLR371W, strain rom2, active compounds read low 1.01 | S. cerevisiae deletion strains, locus YLR384C, strain iki3, active compounds read low 0.993 | S. cerevisiae deletion strains, locus YLR418C, strain cdc73, active compounds read low 1.02 | S. cerevisiae deletion strains, locus YML016C, strain PPZ1, active compounds read low 1 | S. cerevisiae deletion strains, locus YML032C, strain rad52, active compounds read low 1.01 | S. cerevisiae deletion strains, locus YML120C, strain ndi1, active compounds read low 1.02 | S. cerevisiae deletion strains, locus YML124C, strain tub3, active compounds read low 1.01 | S. cerevisiae deletion strains, locus YMR058W, strain fet3, active compounds read low 1.02 | S. cerevisiae deletion strains, locus YMR078C, strain ctf18, active compounds read low 1.01 | S. cerevisiae deletion strains, locus YMR125W, strain sto1, active compounds read low 1.02 | S. cerevisiae deletion strains, locus YMR129W, active compounds read low 1.01 | S. cerevisiae deletion strains, locus YMR205C, strain PFK2, active compounds read low 1.05 | S. cerevisiae deletion strains, locus YMR223W, strain ubp8, active compounds read low 1.01 | S. cerevisiae deletion strains, locus YMR231W, strain pep5, active compounds read low 1 | S. cerevisiae deletion strains, locus YMR263W, strain SAP30, active compounds read low 1.01 | S. cerevisiae deletion strains, locus YMR307W, strain GAS1, active compounds read low 0.975 | S. cerevisiae deletion strains, locus YNL067W, strain RPL9B, active compounds read low 1.02 | S. cerevisiae deletion strains, locus YNL071W, strain lat1, active compounds read low 1.02 | S. cerevisiae deletion strains, locus YNL128W, strain TEP1, active compounds read low 1 | S. cerevisiae deletion strains, locus YNL153C, strain GIM3, active compounds read low 1 | S. cerevisiae deletion strains, locus YNL183C, strain NPR1, active compounds read low 0.917 | S. cerevisiae deletion strains, locus YNL209W, strain ssb2, active compounds read low 1.03 | S. cerevisiae deletion strains, locus YNL233W, strain BNI4, active compounds read low 1.02 | S. cerevisiae deletion strains, locus YNL248C, strain rpa49, active compounds read low 1.01 | S. cerevisiae deletion strains, locus YNL250W, strain rad50, active compounds read low 1 | S. cerevisiae deletion strains, locus YNL271C, strain bni1, active compounds read low 1.01 | S. cerevisiae deletion strains, locus YNL298W, strain CLA4, active compounds read low 1.02 | S. cerevisiae deletion strains, locus YNL307C, strain MCK1, active compounds read low 1.02 | S. cerevisiae deletion strains, locus YNL322C, strain KRE1 (second series), active compounds read low 1.02 | S. cerevisiae deletion strains, locus YNL322C, strain KRE1, active compounds read low 1 | S. cerevisiae deletion strains, locus YNR049C, strain mso1, active compounds read low 1.02 | S. cerevisiae deletion strains, locus YNR052C, strain pop2, active compounds read low 1.01 | S. cerevisiae deletion strains, locus YOL006C, strain TOP1, active compounds read low 1.05 | S. cerevisiae deletion strains, locus YOL012C, strain htz1 0.788 | S. cerevisiae deletion strains, locus YOL147C, strain pex11, active compounds read low 1.01 | S. cerevisiae deletion strains, locus YOR001W, strain rrp6, active compounds read low 1.01 | S. cerevisiae deletion strains, locus YOR061W, strain CKA2, active compounds read low 1 | S. cerevisiae deletion strains, locus YOR069W, strain VPS5, active compounds read low 1.01 | S. cerevisiae deletion strains, locus YOR070C, strain gyp1, active compounds read low 1.02 | S. cerevisiae deletion strains, locus YOR080W, strain dia2, active compounds read low 1.01 | S. cerevisiae deletion strains, locus YOR083W, strain WHI5, active compounds read low 1.01 | S. cerevisiae deletion strains, locus YOR106W, strain vam3, active compounds read low 1.02 | S. cerevisiae deletion strains, locus YOR136W, strain idh2, active compounds read low 1.02 | S. cerevisiae deletion strains, locus YOR144C, strain elg1, active compounds read low 1.02 | S. cerevisiae deletion strains, locus YOR184W, strain ser1, active compounds read low 1.02 | S. cerevisiae deletion strains, locus YOR231W, strain MKK1, active compounds read low 0.977 | S. cerevisiae deletion strains, locus YOR265W, strain rbl2, active compounds read low 1.01 | S. cerevisiae deletion strains, locus YOR270C, strain vph1, active compounds read low 1.03 | S. cerevisiae deletion strains, locus YOR290C, strain snf2, active compounds read low 1.02 | S. cerevisiae deletion strains, locus YOR316C, strain cot1, active compounds read low 1.01 | S. cerevisiae deletion strains, locus YPL051W, strain arl3, active compounds read low 1.02 | S. cerevisiae deletion strains, locus YPL055C, strain LGE1, active compounds read low 0.987 | S. cerevisiae deletion strains, locus YPL078C, strain atp4, active compounds read low 1.02 | S. cerevisiae deletion strains, locus YPL106C, strain sse1, active compounds read low 1.02 | S. cerevisiae deletion strains, locus YPL240C, strain hsp82, active compounds read low 1.02 | S. cerevisiae deletion strains, locus YPL241C, strain CIN2, active compounds read low 0.999 | S. cerevisiae deletion strains, locus YPL256C, strain CLN2, active compounds read low 0.962 | S. cerevisiae deletion strains, locus YPR119W, strain clb2, active compounds read low 1.01 | S. cerevisiae deletion strains, locus YPR141C, strain kar3, active compounds read low 1.02 | S. cerevisiae deletion strains, locus YPR163C, strain tif3, active compounds read low 1.01 | S. cerevisiae deletion strains, locus YPR167C, strain met16, active compounds read low 1.02 | S. cerevisiae deletion strains, strain wtn01, active compounds read low 1.01 | S. cerevisiae strains, strain wild type, active compounds read low 0.997
